Differential viability (reversal) and viability data for 40 compounds are collected here from PubChem BioAssay.

Structures are written as SMILES. Calls of active or inactive are those of the source.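 How the source made its calls: active means viability loss from added drug above about 55%, and viability with drug at most 40%, in both replicates (limit read from the data, passing the limit was not always enough); inconclusive means both conditions met in only one replicate; inactive means neither replicate meets both conditions.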

The first assay is described as follows: MRP1 drug-resistance reversers in H69AR cells – cell-based, doxorubicin co-treatment, pilot screen (AID 601). As to conditions: H69AR cells + 2 uM doxorubicin, CellTiter-Glo, 72 h; at 10 µM; stronger effect = higher value.
With `O=C1c2ccccc2C(=O)N1Cc1nc2ccccc2c(=O)n1CCN1CCOCC1`, the differential viability (reversal) is -3.33% (inactive).
The same measure, in the same setting: with `Nc1c(C(=O)NCCc2ccccc2)nnn1Cc1ccccc1` the figure was 11.2% (inactive).
For `CC1/C(=N/O)C(CN(C)C)C2CC1C2(C)C` (stereo not given), the differential viability (reversal) was 31.7% (inactive).
Turning to `Nc1cc(-c2ccccc2)ccc1O`, the differential viability (reversal) was 12% (inactive).
As for `CCOC(=O)c1c(C)[nH]c(C=Nc2ccccc2)c1O`, the differential viability (reversal) is 10.2% (inactive).
Same read-out and setting: with `O=C(COc1nnc2ccccn12)N1CCN(S(=O)(=O)c2ccccc2)CC1` the figure was 13.2% (inactive); with `O=C(Nc1ccc2nc(-c3cccs3)[nH]c2c1)c1ccco1`, 1.25% (inactive); with `COC(=O)c1ccccc1NC(=O)CC(NCc1ccccc1)C(=O)O` (stereo not given), 0.78% (inactive).
Same read-out and setting: with `CCOC(=O)c1oc2ccccc2c1CSc1nnnn1-c1ccc(OC)cc1` the figure was 1.07% (inactive); with `CC1(C)CC(=O)C2=C(C1)OC(=O)C2(NC(=O)c1cccs1)C(F)(F)F` (stereo not given), 3.83% (inactive).
Same read-out and setting: with `CCc1ccc(CNCc2cccnc2)cc1` the figure was 6.96% (inactive).
Consider `CCOC(=O)C1CCN(C(=O)C2CCN(S(=O)(=O)c3cc(Cl)ccc3Cl)CC2)CC1`, for which the differential viability (reversal) is 20.7% (inactive).
As to `Cc1cnc(-c2nnc(N(C)C(=O)C3CCOC3)s2)cn1` (stereo not given), the differential viability (reversal) was 17% (inactive).
On the same count and under the same terms, with `CN1/C(=C\C(=O)C(F)F)C(C)(C)c2ccccc21` the figure was 19.5% (inactive); with `Nc1cc(CN2C(=O)c3ccccc3C2=O)cc(Cl)c1O`, 29% (inactive); with `COCc1nnc(NC(=O)CCCOc2ccccc2)s1`, 10.4% (inactive).
Same read-out and setting: with `CCCN(CCC)S(=O)(=O)c1ccc(NS(C)(=O)=O)cc1` the figure was 6.41% (inactive).
On the same count and under the same terms, with `Cc1nnc2n(-c3ccccc3)c(=O)c3c4c(sc3n12)CCCC4` the figure was 33.2% (inactive); with `COC(=O)c1ccccc1NC(=O)C1CC(=O)N(c2ccc(F)cc2)C1` (stereo not given), 15.5% (inactive).
For `O=C(CCc1ccccc1)Nc1ccncc1`, the differential viability (reversal) is 5.17% (inactive).
The same measure, in the same setting: with `CN(CC(=O)Nc1nccs1)S(=O)(=O)c1ccc(F)cc1` the figure was -7.69% (inactive).
`COc1cccc(-c2nc(CSCC(=O)N3CCc4ccccc43)c(C)o2)c1`: the differential viability (reversal) was -10.1% (inactive).
Same read-out and setting: with `CCCC(=O)Nc1nnc(CC(=O)OCC)s1` the figure was -0.96% (inactive).
On to `COc1ccc(N2CCN(C(c3cccs3)C(C)NC(=O)c3ccco3)CC2)cc1` (stereo not given), for which the differential viability (reversal) was -4.01% (inactive).
Same read-out and setting: with `O=C(CSc1ncccn1)NCc1ccccc1` the figure was 5.14% (inactive); with `Cc1ccc(-c2[nH]nc3c2C(c2ccc(OC(=O)N4CCOCC4)cc2)C(C#N)=C(N)O3)cc1` (stereo not given), -10.4% (inactive); with `O=C(Nc1ccccc1)N(O)c1ccc(Cl)cc1`, 11.8% (inactive).
Same read-out and setting: with `CCCCCC(=O)N1CC2(CC)CN(C(=O)CCCCC)CC(CC)(C1)C2=O` the figure was -6.35% (inactive).
For the compound `Cc1cc(NC(=O)C23CCC(C)(c4nc5cc(Cl)c(Cl)cc5nc42)C3(C)C)no1` (stereo not given), the differential viability (reversal) is 14.6% (inactive).
The same measure, in the same setting: with `CCOC(=O)CSc1nnc(Cn2nnc(-c3ccccc3)n2)n1CC` the figure was -2.04% (inactive).
Consider `O=C(COC(=O)c1ccc(Br)o1)Nc1ccc(S(=O)(=O)N2CCCC2)cc1`, for which the differential viability (reversal) was 13.3% (inactive).
Still for that read-out and setting: with `Cc1cccc(-n2c(O)c(C=Nc3ccccc3N)c(=O)[nH]c2=O)c1` the figure was -28.2% (inactive).
For `Cn1c(-c2ccccc2)cc(=O)c2ccccc21`, the differential viability (reversal) is -6.83% (inactive).
Consider `COc1cc(S(=O)(=O)NC2CCCCC2)ccc1Cl`, for which the differential viability (reversal) is 7.43% (inactive).
The same measure, in the same setting: with `c1ccc(Cn2nnnc2CN2CCN(c3ncccn3)CC2)cc1` the figure was -0.765% (inactive); with `CS(=O)(=O)N(CC(=O)O)c1cccc(Cl)c1`, -0.88% (inactive).
The same measure, in the same setting: with `O=S1(=O)CC(N2CCOCC2)c2ccccc21` (stereo not given) the figure was 4.56% (inactive).
Same read-out and setting: with `C=CCn1cc(C(=O)NCCOC)c(=O)c2cc(S(=O)(=O)N(CC)CC)ccc21` the figure was -9.34% (inactive).
Turning to `Cc1ccc(C(=O)OCC(=O)c2ccc(Cl)s2)s1`, the differential viability (reversal) was 6.55% (inactive).
As to `CCOC(=O)/N=C(/NC(=O)Nc1ccc(C(=O)OCC)cc1)OC`, the differential viability (reversal) was 14.8% (inactive).

Staying with this assay, now noted: H69AR cells + 2 uM doxorubicin, CellTiter-Glo, 72 h; measured here: viability with 2 uM doxorubicin; at 10 µM; stronger effect = lower value.
The viability is a read-out of living cells in per cent, often relative to untreated cells. `O=C1c2ccccc2C(=O)N1Cc1nc2ccccc2c(=O)n1CCN1CCOCC1`: the viability was determined as 92.2%.
Take `Nc1c(C(=O)NCCc2ccccc2)nnn1Cc1ccccc1`: the viability is 84.7%.
Still for that read-out and setting: with `CC1/C(=N/O)C(CN(C)C)C2CC1C2(C)C` (stereo not given) the figure was 76.3%.
`Nc1cc(-c2ccccc2)ccc1O`: the viability amounted to 60.9%.
Same read-out and setting: with `CCOC(=O)c1c(C)[nH]c(C=Nc2ccccc2)c1O` the figure was 90.8%; with `O=C(COc1nnc2ccccn12)N1CCN(S(=O)(=O)c2ccccc2)CC1`, 84%.
Still for that read-out and setting: with `O=C(Nc1ccc2nc(-c3cccs3)[nH]c2c1)c1ccco1` the figure was 74%.
Turning to `COC(=O)c1ccccc1NC(=O)CC(NCc1ccccc1)C(=O)O` (stereo not given), the viability was 103%.
Same read-out and setting: with `CCOC(=O)c1oc2ccccc2c1CSc1nnnn1-c1ccc(OC)cc1` the figure was 73.9%.
Same read-out and setting: with `CC1(C)CC(=O)C2=C(C1)OC(=O)C2(NC(=O)c1cccs1)C(F)(F)F` (stereo not given) the figure was 94.2%; with `CCc1ccc(CNCc2cccnc2)cc1`, 85.4%; with `CCOC(=O)C1CCN(C(=O)C2CCN(S(=O)(=O)c3cc(Cl)ccc3Cl)CC2)CC1`, 68.7%.
On the same count and under the same terms, with `Cc1cnc(-c2nnc(N(C)C(=O)C3CCOC3)s2)cn1` (stereo not given) the figure was 84.4%.
On to `CN1/C(=C\C(=O)C(F)F)C(C)(C)c2ccccc21`, for which the viability worked out at 87.4%.
With `Nc1cc(CN2C(=O)c3ccccc3C2=O)cc(Cl)c1O`, the viability was determined as 79.2%.
Still for that read-out and setting: with `COCc1nnc(NC(=O)CCCOc2ccccc2)s1` the figure was 88.1%; with `CCCN(CCC)S(=O)(=O)c1ccc(NS(C)(=O)=O)cc1`, 99%; with `Cc1nnc2n(-c3ccccc3)c(=O)c3c4c(sc3n12)CCCC4`, 52.4%.
The same measure, in the same setting: with `COC(=O)c1ccccc1NC(=O)C1CC(=O)N(c2ccc(F)cc2)C1` (stereo not given) the figure was 80.6%; with `O=C(CCc1ccccc1)Nc1ccncc1`, 92.6%; with `CN(CC(=O)Nc1nccs1)S(=O)(=O)c1ccc(F)cc1`, 103%.
Regarding `COc1cccc(-c2nc(CSCC(=O)N3CCc4ccccc43)c(C)o2)c1`, the viability stood at 97.1%.
With `CCCC(=O)Nc1nnc(CC(=O)OCC)s1`, the viability was found to be 89%.
As for `COc1ccc(N2CCN(C(c3cccs3)C(C)NC(=O)c3ccco3)CC2)cc1` (stereo not given), the viability worked out at 90.3%.
Still for that read-out and setting: with `O=C(CSc1ncccn1)NCc1ccccc1` the figure was 100%; with `Cc1ccc(-c2[nH]nc3c2C(c2ccc(OC(=O)N4CCOCC4)cc2)C(C#N)=C(N)O3)cc1` (stereo not given), 96%.
Same read-out and setting: with `O=C(Nc1ccccc1)N(O)c1ccc(Cl)cc1` the figure was 77.9%; with `CCCCCC(=O)N1CC2(CC)CN(C(=O)CCCCC)CC(CC)(C1)C2=O`, 89.7%.
For `Cc1cc(NC(=O)C23CCC(C)(c4nc5cc(Cl)c(Cl)cc5nc42)C3(C)C)no1` (stereo not given), the viability worked out at 77.1%.
On the same count and under the same terms, with `CCOC(=O)CSc1nnc(Cn2nnc(-c3ccccc3)n2)n1CC` the figure was 92.7%; with `O=C(COC(=O)c1ccc(Br)o1)Nc1ccc(S(=O)(=O)N2CCCC2)cc1`, 82.3%; with `Cc1cccc(-n2c(O)c(C=Nc3ccccc3N)c(=O)[nH]c2=O)c1`, 38.3%.
In the case of `Cn1c(-c2ccccc2)cc(=O)c2ccccc21`, the viability was determined as 103%.
As to `COc1cc(S(=O)(=O)NC2CCCCC2)ccc1Cl`, the viability is 85.3%.
The same measure, in the same setting: with `c1ccc(Cn2nnnc2CN2CCN(c3ncccn3)CC2)cc1` the figure was 101%; with `CS(=O)(=O)N(CC(=O)O)c1cccc(Cl)c1`, 96.6%; with `O=S1(=O)CC(N2CCOCC2)c2ccccc21` (stereo not given), 98.1%.
Still for that read-out and setting: with `C=CCn1cc(C(=O)NCCOC)c(=O)c2cc(S(=O)(=O)N(CC)CC)ccc21` the figure was 92.4%; with `Cc1ccc(C(=O)OCC(=O)c2ccc(Cl)s2)s1`, 90.8%.
On the same count and under the same terms, with `CCOC(=O)/N=C(/NC(=O)Nc1ccc(C(=O)OCC)cc1)OC` the figure was 81.8%.
